Screening data as filed in PubChem.
tim10-1 inh – growth inhibitors of tim10-1 mutant yeast, primary screen, luminescence, uHTS; S. cerevisiae tim10-1 ts strain growth, BacTiter-Glo, 24 h; inhibition, % at 20 µM; 330,000 tested, 2.2% active;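 active = inhibition of at least 40%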;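 also: mutant grown at 25 °C; 0% = DMSO wells with yeast and 100% = wells holding no yeast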
tim23-1 inh – growth inhibitors of tim23-1 mutant yeast, primary screen, luminescence, uHTS; inhibition, % at 20 µM; S. cerevisiae tim23-1 growth, BacTiter-Glo luminescence, 24 h; 330,000 tested, 1.3% active; AID 463212, 2010;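 active = growth inhibition of the mutant yeast at or above 50%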;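 also: temperature-sensitive mutant grown at 25 °C; plate controls were DMSO-treated mutant yeast for no effect and medium wells lacking yeast for full effect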
PfHsp90 yeast 2 – growth inhibition of PfHsp90-expressing yeast, primary screen, antimalarial PfHsp90 inhibitor project, S. cerevisiae, BacTiter-Glo luminescence, single point, set 2; BacTiter-Glo ATP, 48 h; yeast lacking PDR1 and PDR3 efflux regulators; inhibition, % at 9.4 µM; 310,000 tested, 0.32% active; AID 504621, 2011;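 active = every replicate shows inhibition above about 80%, whatever the replicate mean, limit read from the data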;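 also: 0% = DMSO neutral controls and 100% = 20 µM radicicol positive controls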
TIM10 inh – growth inhibitors of isogenic TIM10 control yeast, primary screen, counter-screen for tim10-1 yeast inhibitor project, luminescence, uHTS. S. cerevisiae TIM10 strain growth, BacTiter-Glo luminescence, 24 h. inhibition, % at 10 µM. 330,000 tested, 1.4% active. AID 463195, 2010;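 active = inhibition of 40% or more at the single tested concentration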;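 also: wild-type TIM10 isogenic control strain grown at permissive 25 °C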
SKKanGAS inh – S. pyogenes SKKanGAS growth inhibitors in kanamycin, primary screen, streptokinase expression inhibitor project, SKKanGAS strain, BacTiter-Glo luminescence. 6 h. inhibition, % at 7.5 µM. 300,000 tested, 1.3% active;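 active = mean replicate score, as percent of positive control median, at least 50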;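 also: strain carries kanamycin resistance gene driven by streptokinase promoter and grows in 40 µg/ml kanamycin; loss of luminescence reflects streptokinase promoter inhibition or plain growth inhibition; 0% = median of DMSO wells and 100% = positive control at its reference dose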
EBI2 antag – EBI2 receptor antagonists, beta-arrestin recruitment, primary screen, cell-based, luminescence, 7a,25-OHC stimulation, uHTS; G-protein coupled receptor 183 (Homo sapiens), P32249; 7a,25-OHC stimulated; inhibition, % at 5 µM; 360,000 tested, 0.81% active; AID 651636, 2012; in the data active = inhibition above about 38%;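 also: enzyme fragment complementation signal reports receptor beta-arrestin coupling in cells; 0% = agonist plus DMSO wells and 100% = wells without agonist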
Target sequence (P32249 whole entry, looked up, the tested form may be a part): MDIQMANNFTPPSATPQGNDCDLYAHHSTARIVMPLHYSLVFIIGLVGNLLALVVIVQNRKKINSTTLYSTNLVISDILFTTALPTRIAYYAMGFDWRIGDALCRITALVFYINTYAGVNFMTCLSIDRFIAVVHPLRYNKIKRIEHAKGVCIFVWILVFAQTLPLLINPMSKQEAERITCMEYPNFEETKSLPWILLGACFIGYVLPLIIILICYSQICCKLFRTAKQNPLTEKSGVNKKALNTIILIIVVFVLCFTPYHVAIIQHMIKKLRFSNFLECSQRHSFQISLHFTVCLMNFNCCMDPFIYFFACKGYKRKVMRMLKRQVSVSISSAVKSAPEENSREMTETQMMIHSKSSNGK
The depositor's hits bear a star; . = no result given; + = active, no number; ! = repeats disagree. A selection: hits, their analogues and other compounds. The true share with any hit is near 4.7%.

SMILES | tim10-1 inh | tim23-1 inh | PfHsp90 yeast 2 | TIM10 inh | SKKanGAS inh | EBI2 antag
O=C(Nc1ccccc1-c1nc2ccccc2[nH]1)c1sc2ccccc2c1Cl | 6 | 14 | . | 0 | 64* | .
Cc1ccc(-c2nc(Nc3ccc(N4CCOCC4)cc3)c3ccccc3n2)cc1 | 31 | 47 | -2 | 22 | 41 | 15
COC(=O)C(Sc1ccc(Cl)cc1)C1SC(=S)N(Cc2ccccc2)C1=O (stereo not drawn) | . | . | . | . | . | -4
Cc1nc(N)sc1N=Nc1ccc(F)cc1 | 19 | 36 | 4 | 20 | 81* | -4
Cc1ccc(F)c(NC(=O)/C(C#N)=C(\O)c2ccc(C(C)(C)C)cc2)c1 | 19 | 18 | -1 | 30 | 59* | -8
CC(=O)Nc1ccc2nc(-c3ccco3)[nH]c2c1 | -12 | 3 | 44 | -11 | 1 | -2
Cc1ccc(C)c(S(=O)(=O)N2CCN(C(=O)Cc3ccccc3)CC2)c1 | 6 | 15 | . | -5 | 6 | -4
COc1cc(C(=O)NNC(=S)NC(=O)c2ccccc2C)cc(OC)c1OC | 22 | -5 | -13 | 8 | 60* | -4
COc1cc(C(=O)NC(=S)NNC(=O)[C@H]2C[C@@H]2c2ccccc2)cc(OC)c1OC | 31 | 14 | 9 | 16 | 90* | -17
COc1cc(OC)cc(C2=Cc3ccccc3C(CC(=O)c3ccco3)N2c2ccc(-c3cncnc3)cc2)c1 (stereo not drawn) | . | . | . | . | . | 0
COC(=O)C1C=CC(OC2OC(COC(C)=O)C(OC(C)=O)C(OC(C)=O)C2OC(C)=O)n2c(=O)n(-c3ccccc3)c(=O)n21 (stereo not drawn) | . | . | 11 | . | . | -3
Cc1cccc(C(=O)NC(=S)NNC(=O)Cc2ccccc2)c1 | 1 | 40 | 109* | 13 | 20 | -5
O=C(NCCc1c[nH]c2ccccc12)C(=O)NCC1OCCCN1S(=O)(=O)c1cc(F)ccc1F (stereo not drawn) | 24 | 7 | -2 | 0 | -8 | 6
CC(C)Nc1cc(C(C)(C)C)nc2c(-c3ccccc3)cnn12 | -10 | 9 | 15 | -8 | 89* | 24
Cc1ccc(-c2nn(-c3ccccc3)cc2C(N)=O)o1 | 0 | -13 | 34 | 17 | 2 | 3
Cc1ccc(F)c(NC(=O)c2ccc(Cn3cc(Cl)cn3)cc2)c1 | 30 | 40 | -4 | 25 | 10 | -4
O=C1NC(=S)/C(=C\c2ccc(-c3ccccc3Cl)o2)S1 | . | . | 4 | . | 114* | -10
O=C(Cc1ccccc1)NNC(=S)NC(=O)c1cccs1 | 24 | -19 | . | 8 | 79* | 4
O=C(NC(=S)NNC(=O)c1cccs1)c1ccc(Br)o1 | 16 | -10 | 5 | 6 | 101* | 7
CC(C)/C(=N/Nc1ccccc1[N+](=O)[O-])c1ccccc1 | 14 | 21 | 3 | -11 | 56* | 8
Cc1cccc(NC(=S)NCC23C=CC(O2)C2C(=O)N(c4ccc(Cl)cc4)C(=O)C23)c1 (stereo not drawn) | 31 | 26 | 107* | 31 | 6 | -6
N/C(=N\OC(=O)c1cccc([N+](=O)[O-])c1)c1cccnc1 | 31 | 5 | 8 | 18 | -7 | -3
Brc1cc(Br)c2nc(-c3cccs3)ccc2c1 | 15 | 5 | -1 | 3 | 11 | 12
C=CCc1cccc(/C=N/NC(=O)C(C)Nc2cccc(C)c2)c1O (stereo not drawn) | 25 | 9 | 12 | 29 | 60* | 40*
CCC(=O)Nc1cccc(C(=O)c2ccccc2)c1 | -1 | 13 | 6 | 5 | -11 | -13
SMILES | tim10-1 inh | tim23-1 inh | PfHsp90 yeast 2 | TIM10 inh | SKKanGAS inh | EBI2 antag
O=C(COc1ccc(S(=O)(=O)N2CCCC2)cc1)Nc1ccc(F)cc1 | 14 | 28 | 6 | 17 | -8 | -9
CCNC(=S)N/N=C/c1cccs1 | 32 | 16 | -2 | 17 | 6 | -18
Cc1ccc(C(=O)NC(=S)Nc2cccc3c(C)cc(C)nc23)cc1 | -10 | 8 | 8 | 5 | 79* | 34
O=C(Nc1ccc(Cl)cc1)c1cc2c(cc1O)[nH]c1ccccc12 | 8 | 7 | 6 | 15 | 100* | -9
O=C(c1ccccc1)c1cc(Cl)ccc1N1C(=O)C=CC1=O | . | . | 107* | . | . | -7
O=C(C1=C(O)C(=O)N(CCCn2ccnc2)C1c1cccc(Br)c1)c1ccco1 (stereo not drawn) | 24 | 5 | -217 | -1 | -13 | -15
O=C(N/N=C/c1ccc(F)cc1)c1c(O)c2ccccc2[nH]c1=O | -7 | 24 | 35 | 23 | 94* | -2
CN(Cc1cnn(C)c1)Cc1nc(-c2ccc(Cl)cc2)no1 | 6 | 14 | 10 | -2 | -4 | -9
COc1ccc(-n2c(C)nc3cc(C(=O)NCc4ccc5c(c4)OCO5)ccc32)cc1 | 18 | 28 | -8 | 12 | 0 | 9
CC(OC(=O)CN(C)S(=O)(=O)c1ccc(Cl)cc1)C(=O)Nc1ncc(Cl)cc1Cl (stereo not drawn) | 28 | 20 | -23 | 13 | 5 | -9
O=C(NNC(=S)NC(=O)c1cccs1)c1ccc(NC(=O)c2ccccc2)cc1 | 1 | -1 | -9 | 16 | 92* | 5
C=CCN(CC=C)C(=S)NC(=O)c1ccc(OC)c(Br)c1 | 14 | 45 | -55 | 25 | 26 | -8
O=C(COc1ccc([N+](=O)[O-])cc1)Nc1ccc(C(=O)Nc2ccccc2C(=O)O)cc1 | 11 | 3 | -3 | 18 | 7 | 0
Cc1cc(F)ccc1S(=O)(=O)Nc1nc2ccccc2nc1Cl | 11 | 13 | -88 | 16 | 11 | -9
COc1ccc(CNC(=O)c2ccccc2SCC(=O)NCc2ccco2)cc1 | 4 | 10 | -38 | 13 | . | -3
CCOc1cc(/C=C2/NC(=S)NC2=O)ccc1OCc1ccc([N+](=O)[O-])cc1 | 7 | -6 | . | -5 | 74* | 0
